The values that follow come from the supplement of paper PMC6555819.

Experiment in all cases: PBM binding z-score (relative to random genomic background probes); higher = stronger binding; sequences stand for … in GC…GCGATTGACAGCGTAGAATGAAGG
The subject of assay [1] is FXR:RXRa (NR concentration 270 nM, RXRa partner concentration 90 nM). The essentials:
(§1)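 Custom Agilent 4×180K protein-binding microarrays carried double-stranded probes. Their 34-nt variable regions held direct-repeat seeds, single-nucleotide variants, half-site ablations and random human genomic background sequences. Arrays were incubated 1 h with ligand-free nuclear receptor dimers in PBS pH 7.4, 2% milk, 0.02% Triton X-100, 1 mM DTT, 0.2 mg/mL BSA and 0.4 mg/ml salmon testes DNA. Antibodies against each partner (one per run) detected binding, and scanned fluorescence was regression-normalized. Binding z-scores use random background probes as reference.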

The subject of assay [2] is LXRa:RXRa (NR concentration 270 nM, RXRa partner concentration 90 nM). The essentials: as §1
Assay [3] concerns LXRa homodimer (NR concentration 270 nM). A digest of the protocol: as §1
In assay [4] the test system is LXRb:RXRa (NR concentration 270 nM, RXRa partner concentration 90 nM). The essentials:
as §1

The subject of assay [5] is LXRb homodimer (NR concentration 270 nM). A digest of the protocol:
as §1

For assay [6], the system named is PPARa:RXRa (NR concentration 270 nM, RXRa partner concentration 90 nM). A digest of the protocol:
as §1

In assay [7] the test system is PPARg:RXRa (NR concentration 180 nM, RXRa partner concentration 90 nM). A digest of the protocol: as §1
In assay [8] the test system is PPARg:RXRa 270nM:90nM, anti-RXR (NR concentration 270 nM, RXRa partner concentration 90 nM). A digest of the protocol:
as §1

The test system of assay [9] is PPARg:RXRa 30nM:10nM, anti-RXR (NR concentration 30 nM, RXRa partner concentration 10 nM). The essentials:
as §1

The subject of assay [10] is PPARg:RXRa 90nM:30nM, anti-RXR (NR concentration 90 nM, RXRa partner concentration 30 nM). A digest of the protocol: as §1
The test system of assay [11] is PPARg:RXRa DBDmut IVT, anti-RXR (DBD mutation: RXRa K156A/R161A, NR concentration 270 nM, RXRa partner concentration 90 nM). A digest of the protocol: as §1
Assay [12] concerns PPARg:RXRa IVT, anti-PPARg (NR concentration 270 nM, RXRa partner concentration 90 nM). The essentials: as §1
For assay [13], the system named is PPARg DBDmut:RXRa IVT, anti-PPARg (DBD mutation: PPARg1 K132A/R137A, NR concentration 270 nM, RXRa partner concentration 90 nM). A digest of the protocol: as §1
In assay [14] the test system is PPARg DBDmut IVT, anti-PPARg (DBD mutation: PPARg1 K132A/R137A, NR concentration 270 nM). The essentials:
as §1

Assay [15] deals with PPARg homodimer (NR concentration 180 nM). A digest of the protocol: as §1
Assay [16] concerns PXR:RXRa (NR concentration 270 nM, RXRa partner concentration 90 nM). The essentials: as §1
Assay [17] relates to PXR homodimer (NR concentration 270 nM). The essentials: as §1
For assay [18], the system named is RARa:RXR (NR concentration 270 nM, RXRa partner concentration 90 nM). A digest of the protocol: as §1
Assay [19] concerns RARa homodimer (NR concentration 270 nM). A digest of the protocol:
as §1

The subject of assay [20] is RARb:RXRa (NR concentration 270 nM, RXRa partner concentration 90 nM). A digest of the protocol:
as §1

On to ATACGTAGGTTAGCTGGGGTCATTCAGACTAGGC, for which the PBM binding z-score was found to be 5.03 in assay [1]; 5.91 in assay [2]; 2.24 in assay [3]; 4.72 in [4]; 0.757 in assay [5]; 4.24 in assay [6]. The PBM binding z-score in assay [7] is 1.72; in assay [8] it was 2.91; in [9] it was 0.452; in [10] it was 1.55; in assay [11] it was 0.981; in assay [12] it was 1.51. Besides, the PBM binding z-score in assay [13] amounted to 0.0785; in assay [14], 0.0192; in assay [15] it was 1.82; in [16], 6.17; in assay [17] it was 4.22; in assay [18], 5.33. Besides, the PBM binding z-score in assay [19] was 0.497; in assay [20] it was 2.93.

Take TCATATAGGTAATATAGGTGAAAGTCGGCATCTA: the PBM binding z-score in [1] was 0.703; in assay [2] it was 1.07; in assay [3], 0.157; in [4] it was 0.856; in [5] it was 0.102; in [6], 2.92. In addition, the PBM binding z-score amounted to 3.31 in assay [7]; 3.65 in assay [8]; 4.1 in assay [9]; 3.94 in [10]; 5.06 in assay [11]; 5.68 in assay [12]. Further, the PBM binding z-score was 1.83 in [13]; 1.71 in assay [14]; 1.03 in [15]; 0.599 in assay [16]; -0.0145 in assay [17]; 1.09 in assay [18]. The PBM binding z-score in assay [19] was found to be 0.799; in assay [20] it was 0.469.

For ATTCGGAGGACAAAGGTCAGAGCTACGCCAGTGA, the PBM binding z-score in assay [1] turned out to be 4.05; in assay [2] it was 4.26; in [3], 1.79; in assay [4] it was 3.52; in assay [5], 0.763; in assay [6] it was 4.9. For the same sequence, the PBM binding z-score in assay [7] was determined as 7.69; in [8], 6.94; in assay [9], 7.1; in assay [10] it was 7.23; in [11] it was 0.417; in assay [12], 3.74. Moreover, the PBM binding z-score in [13] is 0.302; in assay [14] it was -0.48; in [15] it was 3.33; in assay [16], 3.99; in assay [17], 0.477; in [18], 4.9. For the same sequence, the PBM binding z-score in assay [19] was found to be 0.808; in [20] it was 4.39.

In the case of CGTCAAAGTTCAAGGTGACGTAACAGAAAGCAGC, the PBM binding z-score came out at 6.62 in assay [1]; 5.96 in assay [2]; 2.8 in [3]; 3.49 in assay [4]; 0.846 in assay [5]; 4.92 in assay [6]. The PBM binding z-score turned out to be 4.71 in assay [7]; 5.65 in assay [8]; 2.12 in assay [9]; 4.45 in assay [10]; 0.983 in assay [11]; 2.9 in assay [12]. Besides, the PBM binding z-score in assay [13] is 0.379; in assay [14] it was 0.562; in assay [15], 2.88; in [16] it was 4.44; in assay [17] it was 2.3; in [18] it was 3.88. In addition, the PBM binding z-score in assay [19] worked out at 1.52; in [20], 5.21.

Turning to CCTAATGGGCCACGAAAGGTCATTGATTCAGTGA, the PBM binding z-score amounted to 3.91 in [1]; 5.44 in [2]; 4.82 in [3]; 4.5 in assay [4]; 0.556 in [5]; 4.42 in [6]. For the same sequence, the PBM binding z-score in assay [7] was 3.05; in assay [8], 4.1; in assay [9] it was 1.8; in assay [10] it was 3.4; in [11] it was 3.95; in assay [12], 4.1. For the same sequence, the PBM binding z-score in assay [13] is 0.487; in assay [14], 0.297; in [15], 2.38; in [16], 5.44; in assay [17] it was 1.32; in assay [18], 5.08. Besides, the results for the PBM binding z-score in [19] and in [20] were 0.945 and 4.16, respectively.

Consider ATATGTAGGTTATCGGGTCACTCAGTTTGCGCAT, for which the PBM binding z-score in [1] was determined as 2.62; in [2] it was 2.95; in assay [3], 1.49; in assay [4], 2.89; in [5], 1.3; in assay [6] it was 5.02. Further, the PBM binding z-score in [7] stood at 7.63; in assay [8], 6; in assay [9] it was 3.64; in assay [10] it was 5.8; in [11] it was 7.7; in assay [12], 7.75. Also, the PBM binding z-score in assay [13] worked out at 1.5; in assay [14], 2.23; in [15], 3.69; in assay [16], 3.61; in [17], 4.7; in assay [18] it was 3.72. Also, the PBM binding z-score came out at 1.9 in [19] and 2.68 in assay [20].

For CCTCGGAGGACAACAGGTGGTCAGAGCTGCCAGA, the PBM binding z-score is -0.329 in assay [1]; -0.519 in assay [2]; -0.443 in assay [3]; -0.782 in [4]; -1.09 in [5]; -0.623 in assay [6]. Further, the PBM binding z-score in [7] is -0.311; in assay [8], -0.79; in [9], -1.45; in assay [10] it was -1.37; in assay [11], -0.455; in [12], -0.616. In addition, the PBM binding z-score is -2.74 in [13]; -2.26 in assay [14]; -0.317 in [15]; -0.667 in assay [16]; -0.589 in assay [17]; -0.583 in assay [18]. Further, the PBM binding z-score in assay [19] is -0.066; in [20] it was 1.04.
